# Source: the supplement of paper PMC11732987, “Enantioselective OTUD7B fragment discovery through chemoproteomics screening and high-throughput optimisation” (Communications Chemistry, 2025)
# Values without a mark were called inactive.
# How the values were obtained:
# Assay in all cases: log2 ratio of Biotin-Ahx-Ub-VS probe labelling (fragment/DMSO); higher = less target engagement (more negative = stronger competition), active = hit call of the paper (q ≤ 0.05, log2 ratio ≤ -1)
# Details in all cases: compound concentration: 200 uM; treatment time: 3 h
# OTUD6B = target: T1, OTUD6B (UniProt Q8N6M0)
# T1 sequence (whole entry): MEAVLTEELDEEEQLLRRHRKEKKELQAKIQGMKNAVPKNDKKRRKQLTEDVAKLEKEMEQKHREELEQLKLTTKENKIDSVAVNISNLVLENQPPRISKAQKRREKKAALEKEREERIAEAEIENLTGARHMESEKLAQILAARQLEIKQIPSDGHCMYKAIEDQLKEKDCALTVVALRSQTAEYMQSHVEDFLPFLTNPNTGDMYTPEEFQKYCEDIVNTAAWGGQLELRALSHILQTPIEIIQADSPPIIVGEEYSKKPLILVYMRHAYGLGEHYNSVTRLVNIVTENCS
# Method in brief: (§1)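 HEK293T lysate (495 µg per sample, in Tris/CHAPS/IGEPAL buffer with protease inhibitors) was exposed in triplicate for 3 h to fragment at 200 µM or to vehicle, then to Biotin-Ahx-Ub-VS at 0.5 µM final for 1 h. Labelled DUBs were enriched on NeutrAvidin, digested with LysC and trypsin, and analysed by diaPASEF LC-MS/MS. Spectronaut label-free quantities were normalised to the global median, and values are average log2 ratios of fragment over vehicle from an unpaired t-test. Only proteins with ≥2 unique peptides were used.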
# OTUD7B = target: T2, OTUD7B (UniProt Q6GQQ9)
# T2 sequence (whole entry): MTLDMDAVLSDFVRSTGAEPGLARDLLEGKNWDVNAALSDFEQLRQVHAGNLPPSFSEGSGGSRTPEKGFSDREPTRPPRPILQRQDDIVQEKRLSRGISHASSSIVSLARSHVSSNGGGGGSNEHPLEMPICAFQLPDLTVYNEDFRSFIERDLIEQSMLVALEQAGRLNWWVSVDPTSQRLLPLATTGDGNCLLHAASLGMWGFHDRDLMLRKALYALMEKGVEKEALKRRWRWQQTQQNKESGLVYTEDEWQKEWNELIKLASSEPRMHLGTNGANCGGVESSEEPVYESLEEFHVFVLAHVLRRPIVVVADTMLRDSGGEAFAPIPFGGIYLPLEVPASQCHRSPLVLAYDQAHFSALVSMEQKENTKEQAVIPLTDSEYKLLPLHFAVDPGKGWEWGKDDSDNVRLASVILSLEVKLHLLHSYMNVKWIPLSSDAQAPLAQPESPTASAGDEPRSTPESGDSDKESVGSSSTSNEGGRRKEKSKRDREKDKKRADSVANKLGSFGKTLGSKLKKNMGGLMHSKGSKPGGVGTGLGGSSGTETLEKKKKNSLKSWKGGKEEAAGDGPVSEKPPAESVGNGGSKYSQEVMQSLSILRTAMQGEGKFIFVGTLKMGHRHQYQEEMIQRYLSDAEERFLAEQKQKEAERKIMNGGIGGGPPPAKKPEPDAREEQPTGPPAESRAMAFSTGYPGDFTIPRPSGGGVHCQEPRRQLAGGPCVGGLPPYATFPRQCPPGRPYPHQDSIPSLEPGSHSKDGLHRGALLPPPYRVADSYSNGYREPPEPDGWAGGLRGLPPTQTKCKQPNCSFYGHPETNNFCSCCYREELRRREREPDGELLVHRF
# Method in brief: as §1
# PRPF8 = PRPF8 (UniProt Q6P2Q9)
# Method in brief: as §1
# PSMD7 = target: T3, PSMD7 (UniProt P51665)
# T3 sequence (whole entry): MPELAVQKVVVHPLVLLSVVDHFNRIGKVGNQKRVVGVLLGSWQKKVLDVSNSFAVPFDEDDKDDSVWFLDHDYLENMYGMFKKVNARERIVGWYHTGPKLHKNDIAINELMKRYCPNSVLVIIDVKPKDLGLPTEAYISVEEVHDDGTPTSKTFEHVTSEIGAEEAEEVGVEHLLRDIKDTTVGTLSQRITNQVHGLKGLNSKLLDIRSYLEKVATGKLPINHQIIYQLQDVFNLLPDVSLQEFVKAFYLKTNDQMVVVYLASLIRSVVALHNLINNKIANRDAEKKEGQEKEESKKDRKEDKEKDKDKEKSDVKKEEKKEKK
# Method in brief: as §1
# UCHL1 = UCHL1 (UniProt P09936)
# Chain of UCHL1 (P09936 whole entry, looked up): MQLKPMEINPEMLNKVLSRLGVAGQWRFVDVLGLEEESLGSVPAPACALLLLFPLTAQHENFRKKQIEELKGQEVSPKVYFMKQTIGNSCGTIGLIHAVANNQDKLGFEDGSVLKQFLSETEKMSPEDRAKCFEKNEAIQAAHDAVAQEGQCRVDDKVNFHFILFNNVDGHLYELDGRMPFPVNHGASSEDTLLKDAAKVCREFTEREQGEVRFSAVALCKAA
# Method in brief: as §1
# UCHL3 = target: T4, UCHL3 (UniProt P15374)
# T4 sequence (whole entry): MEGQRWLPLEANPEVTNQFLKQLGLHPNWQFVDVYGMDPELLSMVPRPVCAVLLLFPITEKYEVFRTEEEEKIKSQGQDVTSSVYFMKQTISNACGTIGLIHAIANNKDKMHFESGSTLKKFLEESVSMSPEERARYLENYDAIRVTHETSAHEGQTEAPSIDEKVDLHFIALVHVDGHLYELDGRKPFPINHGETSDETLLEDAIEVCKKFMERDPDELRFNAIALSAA
# Method in brief: as §1
# UCHL5 = target: T5, UCHL5 (UniProt Q9Y5K5)
# T5 sequence (whole entry): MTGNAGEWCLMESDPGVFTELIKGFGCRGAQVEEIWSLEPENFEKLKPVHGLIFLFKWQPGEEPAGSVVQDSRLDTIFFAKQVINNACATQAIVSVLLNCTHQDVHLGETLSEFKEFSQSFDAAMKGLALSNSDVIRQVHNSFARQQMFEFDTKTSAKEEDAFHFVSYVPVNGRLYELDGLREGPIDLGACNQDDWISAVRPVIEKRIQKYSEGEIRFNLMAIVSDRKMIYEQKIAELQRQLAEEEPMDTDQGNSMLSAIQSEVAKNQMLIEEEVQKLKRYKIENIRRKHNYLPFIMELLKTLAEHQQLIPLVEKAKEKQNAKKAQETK
# Method in brief: as §1
# USP10 = USP10 (UniProt Q14694)
# Chain of USP10 (Q14694 whole entry): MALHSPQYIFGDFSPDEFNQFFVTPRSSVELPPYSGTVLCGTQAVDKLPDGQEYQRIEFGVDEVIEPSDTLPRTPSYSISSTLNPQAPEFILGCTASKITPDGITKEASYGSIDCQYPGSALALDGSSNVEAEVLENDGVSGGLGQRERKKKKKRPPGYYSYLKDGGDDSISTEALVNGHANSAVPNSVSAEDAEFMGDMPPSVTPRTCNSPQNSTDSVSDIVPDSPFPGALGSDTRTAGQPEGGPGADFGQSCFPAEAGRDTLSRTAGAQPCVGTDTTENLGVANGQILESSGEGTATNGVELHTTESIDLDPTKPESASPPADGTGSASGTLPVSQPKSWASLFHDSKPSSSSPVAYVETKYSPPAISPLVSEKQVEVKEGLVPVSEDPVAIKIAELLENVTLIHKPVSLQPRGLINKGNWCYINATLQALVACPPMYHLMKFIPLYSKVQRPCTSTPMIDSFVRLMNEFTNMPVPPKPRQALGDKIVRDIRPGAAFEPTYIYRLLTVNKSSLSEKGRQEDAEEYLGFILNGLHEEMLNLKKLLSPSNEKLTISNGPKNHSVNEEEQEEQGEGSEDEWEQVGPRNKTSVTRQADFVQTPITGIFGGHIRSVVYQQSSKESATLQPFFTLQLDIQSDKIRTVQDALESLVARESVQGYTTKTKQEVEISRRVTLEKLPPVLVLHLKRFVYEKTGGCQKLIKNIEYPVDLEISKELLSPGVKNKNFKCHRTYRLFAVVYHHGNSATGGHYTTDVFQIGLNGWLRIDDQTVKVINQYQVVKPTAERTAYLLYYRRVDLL
# Method in brief: as §1
# USP15 = target: T6, USP15 (UniProt Q9Y4E8)
# T6 sequence (whole entry): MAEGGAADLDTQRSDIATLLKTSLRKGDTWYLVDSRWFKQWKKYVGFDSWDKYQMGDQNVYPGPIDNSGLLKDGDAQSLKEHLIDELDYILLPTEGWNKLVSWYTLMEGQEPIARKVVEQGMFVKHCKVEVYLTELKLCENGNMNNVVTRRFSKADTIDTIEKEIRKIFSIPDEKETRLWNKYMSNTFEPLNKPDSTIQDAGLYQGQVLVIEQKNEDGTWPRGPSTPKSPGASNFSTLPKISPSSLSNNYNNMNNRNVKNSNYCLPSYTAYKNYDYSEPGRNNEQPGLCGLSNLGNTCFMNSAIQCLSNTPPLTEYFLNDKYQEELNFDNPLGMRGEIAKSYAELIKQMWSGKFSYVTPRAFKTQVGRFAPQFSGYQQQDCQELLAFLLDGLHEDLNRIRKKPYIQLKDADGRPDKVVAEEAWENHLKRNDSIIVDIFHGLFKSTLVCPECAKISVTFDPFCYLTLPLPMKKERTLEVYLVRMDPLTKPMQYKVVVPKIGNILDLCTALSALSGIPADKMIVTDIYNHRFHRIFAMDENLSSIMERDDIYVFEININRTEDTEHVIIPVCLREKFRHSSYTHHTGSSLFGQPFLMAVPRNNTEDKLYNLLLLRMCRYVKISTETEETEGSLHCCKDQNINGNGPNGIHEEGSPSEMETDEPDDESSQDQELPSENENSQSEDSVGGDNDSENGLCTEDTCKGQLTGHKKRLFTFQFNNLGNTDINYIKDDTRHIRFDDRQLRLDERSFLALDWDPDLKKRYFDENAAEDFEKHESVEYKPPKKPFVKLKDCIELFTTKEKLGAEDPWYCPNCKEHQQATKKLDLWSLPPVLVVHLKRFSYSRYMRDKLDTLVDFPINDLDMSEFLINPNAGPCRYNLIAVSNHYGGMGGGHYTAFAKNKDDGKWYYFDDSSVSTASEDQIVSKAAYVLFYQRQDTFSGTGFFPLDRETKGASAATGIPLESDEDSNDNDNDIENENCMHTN
# Method in brief: as §1
# USP16 = USP16 (UniProt Q9Y5T5)
# Chain of USP16 (Q9Y5T5 whole entry, looked up): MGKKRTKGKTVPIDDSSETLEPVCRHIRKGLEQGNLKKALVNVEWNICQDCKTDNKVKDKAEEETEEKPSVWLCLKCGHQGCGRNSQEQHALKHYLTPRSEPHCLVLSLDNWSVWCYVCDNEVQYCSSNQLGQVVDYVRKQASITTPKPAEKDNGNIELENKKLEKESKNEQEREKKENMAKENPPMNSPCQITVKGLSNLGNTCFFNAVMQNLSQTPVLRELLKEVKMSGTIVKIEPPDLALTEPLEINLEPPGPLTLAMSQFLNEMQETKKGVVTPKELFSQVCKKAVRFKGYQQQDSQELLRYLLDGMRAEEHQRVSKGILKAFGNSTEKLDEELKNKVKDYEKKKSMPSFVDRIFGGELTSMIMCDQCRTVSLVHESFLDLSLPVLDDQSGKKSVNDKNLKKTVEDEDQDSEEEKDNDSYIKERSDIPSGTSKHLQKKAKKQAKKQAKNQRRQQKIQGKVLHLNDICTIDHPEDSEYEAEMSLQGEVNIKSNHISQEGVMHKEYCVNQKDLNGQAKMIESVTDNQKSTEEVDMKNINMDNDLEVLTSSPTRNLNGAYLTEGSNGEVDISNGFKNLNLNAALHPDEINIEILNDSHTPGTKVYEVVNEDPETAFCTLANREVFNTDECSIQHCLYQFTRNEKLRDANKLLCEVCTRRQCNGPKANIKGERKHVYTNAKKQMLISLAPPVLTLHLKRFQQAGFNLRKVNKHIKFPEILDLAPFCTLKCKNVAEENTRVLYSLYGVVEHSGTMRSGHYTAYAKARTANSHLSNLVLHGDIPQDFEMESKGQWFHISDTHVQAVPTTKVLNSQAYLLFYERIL
# Method in brief: as §1
structure (smiles),measurement,setting,value
CC(NC(=O)CCl)c1cnn(C2CC2)c1 (stereo not given),log2 ratio of Biotin-Ahx-Ub-VS probe labelling,OTUD6B,-0.174
same,log2 ratio of Biotin-Ahx-Ub-VS probe labelling,OTUD7B,-1.99 (active)
same,log2 ratio of Biotin-Ahx-Ub-VS probe labelling,PRPF8,-0.0754
same,log2 ratio of Biotin-Ahx-Ub-VS probe labelling,PSMD7,-0.168
same,log2 ratio of Biotin-Ahx-Ub-VS probe labelling,UCHL1,-1.3 (active)
same,log2 ratio of Biotin-Ahx-Ub-VS probe labelling,UCHL3,0.329
same,log2 ratio of Biotin-Ahx-Ub-VS probe labelling,UCHL5,-0.187
same,log2 ratio of Biotin-Ahx-Ub-VS probe labelling,USP10,-0.103
same,log2 ratio of Biotin-Ahx-Ub-VS probe labelling,USP15,-0.182
same,log2 ratio of Biotin-Ahx-Ub-VS probe labelling,USP16,-0.19
